# Source: the supplement of paper PMC3334620
# In all, about 33,000 sequences were measured (“E-score (-0.5 to 0.5)”: median about -0.054, highest 2% from about 0.39 on). Only a selection was taken, and the highest values are over-represented in it overall.
# Target: Ylr278c (UniProt Q05854)
# Assay: PBM E-score (8-mer binding enrichment) (E-score (-0.5 to 0.5)); higher = stronger / more preferred TF binding
# Conditions: protein concentration: 200 nM; construct: GST-DNA-binding domain
# In short: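 Using PURExpress in vitro transcription/translation, GST-tagged yeast transcription factors were made in full-length or DNA-binding-domain form. These were applied at about 100-200 nM to double-stranded universal all-10-mer Agilent arrays, and bound protein was detected with fluorescent anti-GST. Scans were normalised with masliner before the Universal PBM Analysis Suite assigned E-scores to ungapped eight-base words pooled with their reverse complements.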
# Chain of UniProt Q05854 (Q05854 whole entry): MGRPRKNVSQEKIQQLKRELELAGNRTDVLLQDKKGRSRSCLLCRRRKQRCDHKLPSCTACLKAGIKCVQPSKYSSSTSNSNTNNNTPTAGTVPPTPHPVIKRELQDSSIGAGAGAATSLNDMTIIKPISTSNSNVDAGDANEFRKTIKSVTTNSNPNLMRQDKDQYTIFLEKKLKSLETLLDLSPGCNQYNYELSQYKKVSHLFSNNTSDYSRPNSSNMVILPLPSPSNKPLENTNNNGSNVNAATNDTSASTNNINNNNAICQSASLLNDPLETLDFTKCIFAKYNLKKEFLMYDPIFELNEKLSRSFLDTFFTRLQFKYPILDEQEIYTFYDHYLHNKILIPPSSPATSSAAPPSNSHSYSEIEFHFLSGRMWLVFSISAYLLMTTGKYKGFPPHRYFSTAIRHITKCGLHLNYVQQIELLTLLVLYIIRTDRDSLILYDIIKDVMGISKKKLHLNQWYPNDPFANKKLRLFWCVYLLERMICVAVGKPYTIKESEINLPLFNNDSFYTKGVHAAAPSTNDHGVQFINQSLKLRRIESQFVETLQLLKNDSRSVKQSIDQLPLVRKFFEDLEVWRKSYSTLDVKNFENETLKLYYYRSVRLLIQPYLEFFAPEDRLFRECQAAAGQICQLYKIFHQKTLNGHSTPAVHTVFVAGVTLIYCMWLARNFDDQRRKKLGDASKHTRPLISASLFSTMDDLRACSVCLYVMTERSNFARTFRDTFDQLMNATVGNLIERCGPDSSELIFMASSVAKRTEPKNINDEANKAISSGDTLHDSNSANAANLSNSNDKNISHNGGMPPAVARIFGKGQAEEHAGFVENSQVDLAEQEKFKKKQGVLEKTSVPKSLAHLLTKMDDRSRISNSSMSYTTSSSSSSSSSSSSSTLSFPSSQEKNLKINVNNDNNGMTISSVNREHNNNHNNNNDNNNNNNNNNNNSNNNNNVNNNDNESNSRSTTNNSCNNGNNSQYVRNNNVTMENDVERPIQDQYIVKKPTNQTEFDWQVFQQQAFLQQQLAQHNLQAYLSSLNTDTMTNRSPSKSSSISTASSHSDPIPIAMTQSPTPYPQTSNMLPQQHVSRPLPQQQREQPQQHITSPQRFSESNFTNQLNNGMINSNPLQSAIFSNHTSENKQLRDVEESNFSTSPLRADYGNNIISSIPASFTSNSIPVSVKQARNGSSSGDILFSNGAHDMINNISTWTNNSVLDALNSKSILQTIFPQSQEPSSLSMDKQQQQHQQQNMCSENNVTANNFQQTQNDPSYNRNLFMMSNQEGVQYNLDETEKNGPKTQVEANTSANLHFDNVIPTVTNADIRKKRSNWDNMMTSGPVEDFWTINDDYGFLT
row,Sequence,PBM E-score
1,TAACAACA,-0.124
2,CTATCTGA,-0.328
3,TCTGCTCA,-0.298
4,ACTCTGTA,-0.175
5,TATTCCGA,0.453
6,CTCCGTTA,0.347
7,CGGAGCTA,0.42
8,CGATTCCC,0.226
9,ATATCCGC,0.38
10,AAAGCCTA,-0.184
11,ACCCCGAT,0.426
12,CCCGGCGA,0.326
13,GCTTTTGA,-0.0305
14,GACGGACA,0.328
15,ACGGAACG,0.271
16,AAACTCCT,0.23
17,AATTCAAT,-0.026
18,ACGGAGAT,0.465
19,GTTCAGGA,-0.0137
20,TCCCGGGA,0.398
21,CTCCGGAG,0.481
22,GGGAGAAC,-0.0233

row,Sequence,PBM E-score
1,GGGACTTA,-0.0692
2,AAAGCACA,-0.103
3,ATTCCCAA,-0.06
4,AATCCGCT,0.269
5,GAATCGGA,0.409
6,CGCCGGGC,0.378
7,ACACTAAC,0.0293
8,AGGAGACG,-0.12
9,CCTCCGCC,0.413
10,TAAGGACA,-0.156
11,ACGGACGG,0.209
12,AACCCCGC,0.41
13,GCCGGGAA,0.329
14,TCCTCCGA,0.43
15,ATTGGAAC,-0.0837
16,AGTCTTGA,-0.247
17,CCCGGCGG,0.396
18,AGGAATAG,0.102
19,ATCTGTGG,-0.141
20,AATATGCC,-0.0168
21,TCCTCCAA,-0.245
22,CCCGACAA,0.281

row,Sequence,PBM E-score
1,GGACACAC,0.149
2,CAGCTATG,-0.344
3,ATTTCTGC,0.184
4,TCGGAAAA,0.426
5,AGGAATTC,-0.0584
6,GGCCCGTA,0.173
7,CCGGGGCG,0.42
8,CGGATCGA,0.19
9,AAATGCCG,0.423
10,CGGAGCGA,0.415
11,CTGCAACC,-0.27
12,GCGGATTA,0.261
13,GAGCGCCC,0.00794
14,ACCCGGAA,0.394
15,AACTCCCC,0.266
16,GTCCGGAC,0.455
17,AGGAATTA,0.0107
18,AGCATAGG,-0.11
19,GCTAAGAC,-0.0188
20,ACGCTCTG,-0.251
21,CTTCCGCA,0.198
22,ATCGGGGG,0.209

row,Sequence,PBM E-score
1,GCCGATAA,0.301
2,ATCTCCGA,0.478
3,AGGAGAGA,-0.136
4,GTTTCGTA,0.0178
5,ACCTAGCT,-0.1
6,AATCGAGA,-0.115
7,ATGCACCG,0.178
8,ACTACTAG,-0.0129
9,AGAGTCCG,0.347
10,ATCTCCAA,-0.0722
11,TCACCGCA,0.0213
12,AACTGTGG,-0.0559
13,CCCGGACG,0.273
14,AACCGGGC,0.0679
15,ACCCGGCA,0.174
16,GCGGCGGA,0.453
17,ATGGAGTA,0.0152
18,AAGCTCCG,0.477
19,GGGATGCA,-0.0857
20,CAAGTCCC,-0.108
21,CCGCCGTC,0.218
22,AAATGCCC,-0.0631

row,Sequence,PBM E-score
1,GCATGGCA,0.0442
2,CGGATCCA,0.221
3,CCCATGGC,-0.0499
4,GGCGGAAA,0.328
5,AATTCGGA,0.449
6,CTTGGAGA,-0.0088
7,GGTCGGAA,0.338
8,GCTAAGAA,-0.0627
9,ACGAGGAA,-0.0559
10,AGCTCCTA,-0.0358
11,CTCCGACC,0.458
12,GGATTTTA,0.283
13,ACTCCGAC,0.481
14,TGCCGTAA,-0.0603
15,GAAGCTAC,-0.144
16,GTATGGCA,-0.204
17,AAATCCTA,0.0982
18,CTCGGCGA,0.354
19,GCCGACGA,0.248
20,ATCTCCCA,0.0776
21,GCAGGTCA,-0.134
